This is a sample that favours compounds with a hit; in the whole collection about 12% have one here.
BAZ2B inh = BAZ2B (human) inhibition; Q9UIF8; AlphaScreen BAZ2B-H3K14Ac peptide displacement; Potency, µM (doses to about 114 µM), usual class: inhibitors; actives 4.4% (n = 360,000); AID 504333; also: nearly all actives have a fitted effect of over 60% in size
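AlphaScreen displacement of biotin-H3(5-23)K14Ac peptide (50 nM final) from BAZ2B (50 nM final) in PBS pH 7.4, 0.01% Tween-20; complex preformed 30 min RT, then compounds (top 110 uM) 30 min RT, beads 20 min dark.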
L3MBTL1 block = L3MBTL1 (human) inhibition; AlphaScreen L3MBTL1–H3K9me1 peptide binding; AID 485360; actives 0.66% (n = 230,000); Potency, µM (series often up to 57.1 µM), most hits filed as inhibitors; Q9Y468; also: nearly all actives have a fitted effect of over 60% in size
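L3MBTL1 (50 nM) pre-complexed 30 min with biotinylated H3(1-15)K9me1 peptide (75 nM), then compounds added for 30 min at room temperature; AlphaScreen streptavidin donor/nickel chelate acceptor beads (10 ug/mL final) read after 30 min dark incubation.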
JMJD2A Tudor = inhibitors of human JMJD2A Tudor domain | Potency, µM (doses to about 114 µM), most hits filed as inhibitors | actives 4.4% (n = 390,000) | AlphaScreen JMJD2A-Tudor / H3K4me3 peptide binding | O75164; also: nearly all actives have a fitted effect of over 50% in size
Sfp PPTase inh = Sfp phosphopantetheinyl transferase inhibition; Q9F4F7; Biochemical Sfp PPTase activity, qHTS; Potency, µM, most hits filed as inhibitors; actives 3.5% (n = 310,000);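 also: the enzyme is Sfp with the accession as filed and its product quenches rhodamine fluorescence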
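Buffer: 50 mM Hepes-Na pH 7.6, 10 mM MgCl2, 0.01% Nonidet P-40, 0.01% BSA. Enzyme 15 nM, pre-exposed to compound 15 min; substrates then added and fluorescence change tracked over 30 min.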
HP1b chromo inh = inhibitors of HP1-beta chromodomain binding to methylated histone tails. actives 0.56% (n = 390,000). Potency, µM (series often up to 114 µM), most hits filed as inhibitors. AlphaScreen HP1-beta / biotin-H3K9me3 peptide binding; also: nearly all actives have a fitted effect of over 70% in size
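Compound inhibition of the preformed complex between 50 nM HP1-beta and 50 nM biotinylated H3K9me3 peptide was read by AlphaScreen. Buffer was PBS pH 7.4 with 0.01% Tween-20. Incubations ran 30 min at room temperature, with 10 ug/mL donor/acceptor beads.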
G9a inh = blocks human histone lysine methyltransferase G9a; Potency, µM (series often up to 102 µM), most hits filed as inhibitors; Q96KQ7; actives 8.8% (n = 350,000); G9a H3K9 monomethylation, AlphaScreen, 2 h; AID 504332; also: nearly all actives have a fitted effect of over 75% in size
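Step 1: enzyme (final 20 nM) with compound, 15 min RT. Step 2: substrate peptide 500 nM and SAM 20 uM, 2 h RT. Step 3: anti-H3K9me1 antibody and AlphaScreen beads, 10 min, then plate read.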
A number is an active result; . = inactive; ? = inconclusive; / = no result shown; ! = not active in a repeat; [ ] = another dose, or the depositor's remark. Calls follow the shape of the dose curve; as a rule, active = well fitted curve in the direction sought with a large enough effect; inconclusive = small, poorly fitted or top-dose-only effect, or another doubt; inactive = no such curve, though single readings can be large; an effect the other way counts as inactive or inconclusive.

SMILES	BAZ2B inh	L3MBTL1 block	JMJD2A Tudor	Sfp PPTase inh	HP1b chromo inh	G9a inh
Cc1occc1-c1nnc(SCC(=O)N2CCCc3ccccc32)n1Cc1ccco1	.	/	.	.	.	.[12.7 µM]
CCOc1ccc(/C=N/NC(=O)C(=O)N2CCCCCC2)c2ccccc12	71µM	/	.	.	.	.
O=C(NCn1cnccc1=O)c1ccccc1	.	/	.	.	.	.[12.7 µM]
CCOC(=O)CSc1nc2c(sc3ccc([N+](=O)[O-])cc32)c(=O)n1Cc1ccco1	.	.	.	3.5µM	.	.
CCn1cnc2cc(NS(=O)(=O)c3ccc(C)cc3)ccc21	.	/	.	.	.	.
Nc1cccn2c(-c3ccc(Cl)c(Cl)c3)cnc12	40µM	?	50µM	.	?	45µM
Cc1ccc(C(=O)N/C(=C\c2ccc(-c3ccccc3[N+](=O)[O-])o2)C(=O)NCCCN(C)C)cc1	?	/	?	.	.	50.1µM
O=C(CC1N=C2c3ccccc3N=C(SCC(=O)Nc3cccc(Cl)c3)N2C1=O)NCc1cccs1 (stereo not drawn)	.	/	.	/	.	.
CCOC(=O)/C(C#N)=C(C)/C=C1\Sc2ccccc2N1CC	.	.	.	.	.	.
C[n+]1ccccc1C1CCCC/C1=N\NC(N)=S (stereo not drawn)	?	/	22.4µM	.	?	15.8µM
O=c1cc(-c2ccccc2F)[nH]c2cc3c(cc12)OCO3	/	/	/	/	/	.
Cc1ccc(C)c(NC(=O)CSc2ncc3c(n2)-c2cc(Cl)ccc2N(Cc2ccccc2F)S3(=O)=O)c1	.	/	.	/	.	.
CC(=O)[C@@H]1[C@@H]2C(=O)N(c3ccc(F)c(Cl)c3)C(=O)[C@@H]2C2c3ccccc3C=CN21 (stereo partly drawn)	.	.	/	.	/	6.3µM
CC(C)CC(NC(=O)/C(=C\c1ccco1)NC(=O)c1ccco1)C(=O)O (stereo not drawn)	.	/	.	.	.	32µM
COc1cc(/C=N/NC(=O)c2sc(N)c(C#N)c2C)cc(Br)c1O	.	.	.	.	.	.
COc1ccc(Cl)cc1NC(=O)CSc1nccn1Cc1ccco1	?	/	?	/	.	?
CCOc1ccc(/C=N/Nc2nc(C)cs2)c(O)c1	?	.	?	?	.	/
CCn1cc(C(=O)NC(=S)Nc2cccc(O)c2)cn1	.	/	.	79µM	.	11µM
S=c1[nH]nc(-c2cc3c(s2)-c2ccccc2CC3)o1	.	.	.	?	.	?
O=C1C=CC(=O)N1c1cccc(-c2ccccc2)c1	.	.	50.1µM	1.78µM	31.6µM	1µM
CCN(CC)S(=O)(=O)c1ccc(NN=C2CCN(C)CC2)c([N+](=O)[O-])c1	/	?	?	.	?	35.5µM
CC(=O)N1CCn2c3c(c4cc(C)ccc42)CCCC31 (stereo not drawn)	35µM	.	.	.	.	.[12.7 µM]
Oc1ccc(C[C@H]2CNCCN2CCCCC2CCCCC2)cc1	?	.	.	/	.	.[2.33 µM]
O=C(CNC(=O)c1ccccc1F)NCCN1C(=O)S/C(=C\c2ccc3c(c2)OCO3)C1=O	.	.	.	/	.	.[2.33 µM]
COc1cc(CNc2ccc3[nH]c(=O)[nH]c3c2)cc(Cl)c1OCc1ccccc1F	.	/	.	/	.	.
SMILES	BAZ2B inh	L3MBTL1 block	JMJD2A Tudor	Sfp PPTase inh	HP1b chromo inh	G9a inh
CCc1ccc(NC(=S)NNC(=O)c2ccccc2OC(F)F)cc1	.	.	/	.	/	12.6µM
Cc1ccc(C2(SCC(N)C(=O)O)c3ccccc3-c3ccccc32)cc1 (stereo not drawn)	/	/	?	/	.	/
C/C(=C\C(=O)c1cccnc1)Nc1ccc(C(=O)O)cc1	?	/	?	.	.	2.2µM
COc1ccc(Cl)cc1NC(=O)CN(C)C(=O)c1cccc2cccnc12	/	.	.	/	.	/
COc1ccc(CNC(=O)CN2CCN(c3cccc(C)c3C)CC2)cc1	.	/	.	.	.	.
C[C@H]1COC(=O)[C@H]2CCCN2C(=O)[C@@H](C)COC(=O)[C@H](Cc2ccccc2)NC1=O	/	/	/	.	/	/
O=C/C(=C\Nc1ccccn1)c1nc2cc(Cl)ccc2o1	.	.	.	.	.	?
COc1ccc2nc(NNC(=O)C3COc4ccccc4O3)sc2c1 (stereo not drawn)	.	.	.	79µM	.	?
N#CC1=C(N)OC2=C(CCC/C2=C/c2ccoc2)C1c1ccoc1 (stereo not drawn)	?	15.8µM	/	39.8µM	/	15.8µM
O=S(=O)(c1ccc(Cl)cc1)N1CCC(N2CCCCCC2)CC1	79µM	/	2.5µM	.	?	2.5µM

High-throughput results: PubChem BioAssay, National Center for Advancing Translational Sciences (NCATS)
